The results in this text go back to PubChem BioAssay AID1671192 (National Center for Advancing Translational Sciences (NCATS), 2021).

Inconclusive results are not listed. A number with no mark means an inactive call. Calls follow the shape of the dose curve; as a rule, active = well fitted curve in the direction sought with a large enough effect; inconclusive = small, poorly fitted or top-dose-only effect, or another doubt; inactive = no such curve, though single readings can be large or run the other way.

Chain of Polyunsaturated fatty acid lipoxygenase ALOX15 (Homo sapiens) (P16050 whole entry, looked up): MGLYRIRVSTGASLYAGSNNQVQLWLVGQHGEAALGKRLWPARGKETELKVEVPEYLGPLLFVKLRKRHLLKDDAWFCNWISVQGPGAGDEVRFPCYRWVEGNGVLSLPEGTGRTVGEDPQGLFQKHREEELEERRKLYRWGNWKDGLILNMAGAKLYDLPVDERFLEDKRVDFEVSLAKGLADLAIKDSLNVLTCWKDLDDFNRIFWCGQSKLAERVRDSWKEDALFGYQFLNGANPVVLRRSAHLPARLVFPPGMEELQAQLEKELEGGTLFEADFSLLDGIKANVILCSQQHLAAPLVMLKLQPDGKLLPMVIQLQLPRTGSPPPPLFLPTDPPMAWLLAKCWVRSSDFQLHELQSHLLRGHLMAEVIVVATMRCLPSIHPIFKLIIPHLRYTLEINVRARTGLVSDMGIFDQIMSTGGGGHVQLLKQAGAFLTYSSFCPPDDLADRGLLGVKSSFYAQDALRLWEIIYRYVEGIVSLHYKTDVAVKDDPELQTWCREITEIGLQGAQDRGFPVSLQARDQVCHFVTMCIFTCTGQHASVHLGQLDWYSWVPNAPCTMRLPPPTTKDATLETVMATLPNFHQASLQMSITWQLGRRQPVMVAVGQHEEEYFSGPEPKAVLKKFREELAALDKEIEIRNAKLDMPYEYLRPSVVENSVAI

This assay concerns the target Polyunsaturated fatty acid lipoxygenase ALOX15 (Homo sapiens) (UniProt P16050). The assay can be described thus: Counterscreen qHTS for inhibitors of human arachidonate 12S-lipoxygenase (ALOX12): ALOX15 Assay. Also: 0% is about no effect. Particulars: purified ALOX15 enzyme activity; series mostly up to 233 µM; activity change, negative = inhibition: at the top concentration. The text has this: Assay Provider: Theodore R. Holman Ph.D.
University of California, Santa Cruz, California
Human lipoxygenase 12hLO is a member of the closely related lipoxygenase family of enzymes which catalyze the site-specific oxidation of arachidonic acid to various hormone precursor molecules and as such is a candidate for drug development in a variety of disease areas, such as cancer and inflammation. Inhibition of 12hLO activity was screened by utilizing arachidonic acid as a substrate. The extent of hydroperoxide product formation was measured by a secondary chromogenic reaction in which xylenol orange (XO, Sigma-Aldrich, cat. number 39,818-7) reacts with the ferric ions produced from the reaction between the hydroperoxide and ferrous ions. The Fe (III)-XO complex is characterized with red-shifted absorbance at 560 nm. A purified preparation of human 12hLO was supplied by Dr. Holman laboratory, University of California, Santa Cruz.
An assay against arachidonate 15-lipoxygenase (ALOX15) was developed to assess selective inhibition against ALOX12. Desired compounds would show potent inhibition against ALOX12 and minimal to no inhibition against ALOX15.
SEQUENCE No. (e.g., 1, 2, 3, etc.); PARAMETER (e.g., Cells, Incubation, Reagent, etc.); VALUE; DESCRIPTION
1; Enzyme; 3 uL; 40 nM ALOX15 (15hLO-1) enzyme solution dispensed in 1536-well Greiner black, clear bottom plates.
2; Compound; 23 nL; compounds and controls were added.
3; Incubate; 15 min; room temperature.
4; Substrate; 1 uL; 50 uM arachidonic acid (final concentration).
5; Incubate; 30 min; room temperature.
6; Reagent; 4 uL; Fe-XO solution was added to each well.
8; Incubation; 30 min; room temperature
9; Detector; absorbance; Read 1 at 405 nm absorbance using ViewLux (PerkinElmer) CCD imager.
10; Detector; absorbance; Read 2 at 573 nm absorbance using ViewLux (PerkinElmer) CCD imager.
NOTES (numbers refer to sequence above)
1; 40 nM ALOX15 (final concentration) in buffer solution (25 mM Hepes, 0.01% Triton X-100, pH 7.5) was dispensed in columns 1, 2, 5 - 48. Column 1 is neutral (100% activity). Buffer only was dispensed in columns 3 and 4 as no enzyme negative controls. The plates were covered with metal lids with gas-exchange holes.
2; Compounds were pin transferred via a Kalypsys Pin Tool (Wako USA) in column 5 - 48. Control compound was transferred in column 2, titration of nordihydroguaiaretic acid (NDGA, Sigma-Aldrich, N5023) with top concentration of 10 mM in DMSO then 1:2 dilution in duplicate. Dilution factor of 23 nL into 4 uL final assay volume.
3; Covered assay plates were incubated for 15 min at room temperature.
4; Substrate was added to start the reaction; 50 uM arachidonic acid (Sigma-Aldrich, St. Louis, MO) was dispensed throughout the plate.
6; Chromogenic detection reagent solution (divalent iron/xylenol orange, Fe-XO) was added to each well: 200 uM xylenol orange, 300 uM ferrous ammonium sulfate prepared freshly in 50 mM sulfuric acid.
9, 10; Two absorbance readouts were obtained at 405 nm and at 573 nm using a ViewLux high-throughput CCD plate imager (PerkinElmer). The 573 to 405 (Read 2 / Read 1) absorbance ratio was used to compute reaction progress.
Background: The purpose of a counterscreen is to sort out artefacts and off-target activity.
Take `COc1ccc(CC(=O)N2Cc3ccccc3CC3(CCCCN3C)C2)cc1` (stereo not given): the “activity change, negative = inhibition” value is 1.23% [at 110 µM].
Turning to `O=C1Nc2ccccc2CN(Cc2ccncc2)C12CCNCC2`, the “activity change, negative = inhibition” value was -28.4% [at 110 µM].
For the compound `CNC1CCc2ccccc21` (stereo not given), the “activity change, negative = inhibition” value was -19.7%.
As to `CN(C)c1ccc(CN2CCC3(CC2)C(=O)Nc2ccccc23)cc1`, the “activity change, negative = inhibition” value was -21.5% [at 146 µM].
Turning to `CC(C)C1CN2CCCC2CN1` (stereo not given), the “activity change, negative = inhibition” value is -28.7%.
As to `CNC(C)c1ccc(Cl)cc1` (stereo not given), the “activity change, negative = inhibition” value is -14.3%.
As for `CCN1CCCCC12Cc1ccccc1CN(C(=O)Cc1ccc(OC)cc1)C2` (stereo not given), the “activity change, negative = inhibition” value is -13.8% [at 110 µM].
The value for `CCN1CCCCC12Cc1ccccc1CN(C(=O)Cc1ccccc1)C2` (stereo not given) was 30.9% [at 110 µM]; that for `O=C(Cc1ccc(Cl)cc1)N1Cc2ccccc2CC2(CCCN2CC2CCNC2)C1` (stereo not given) was -1.25% [at 110 µM].
Regarding `c1cnc2nc(C3CCNCC3)[nH]c2c1`, the “activity change, negative = inhibition” value is -13.3%.
Regarding `O=C(O)C1=NOC2CN(Cc3cccc(Br)n3)CC12` (stereo not given), the “activity change, negative = inhibition” value is -9.19% [at 146 µM].
`O=[S+]1([O-])NC2(CCN(CC3CCOCC3)C2)COc2ccncc21` (stereo not given): the “activity change, negative = inhibition” value is 6.63% [at 110 µM].
In the case of `CCCCC1CN2CCCC2CN1` (stereo not given), the “activity change, negative = inhibition” value was -19.4%.
As to `O=C1Nc2ccccc2C12CCN(CC1CCCCC1)CC2`, the “activity change, negative = inhibition” value is -21.5% [at 146 µM].
Regarding `O=C1NC2(Cc3ccccc31)CN(CC1CC1)C2`, the “activity change, negative = inhibition” value was 9.8%.
As to `O=C(O)C1=NOC2CN(Cc3ccccc3)CC12` (stereo not given), the “activity change, negative = inhibition” value was -24.1%.
As for `COc1ccc(C(CN)N2CCCC2)cc1` (stereo not given), the “activity change, negative = inhibition” value is 1.12%.
`CC1CN2CCCCC2CN1` (stereo not given): the “activity change, negative = inhibition” value was -4.4% [at 343 µM].
The value for `FC(F)(F)CN1C2CCC1CN(c1cncc(Br)c1)C2` was -17.5% [at 110 µM]; that for `c1ccc(CC2CN3CCCC3CN2)cc1` (stereo not given) was -5.65%.
